Laboratory results: PubChem BioAssay (EPA / NIEHS)
Inconclusive results are not listed. Active and inactive are the calls of the source. The calls were made as follows, unless noted: active = hit-call score of the fitted dose curve at least 0.9, where 1 is the maximum; inactive = score below 0.9.

Experiments:
[1] = read-out: Collagen I, COL1A1 (gene 1277); assay: BSK_MyoF_CollagenI: BioMAP Diversity Plus: MyoF Assay for Collagen I Biomarker Activity (AID 2284238); settings: primary human lung fibroblasts
Method in brief: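 Lung fibroblasts (human primary) dosed, 24 h; Collagen I by ELISA; positive-direction fit vs DMSO control. Parallel SRB total-protein staining (0.1% SRB, 10% TCA fixation, 560 nm) flags overt cytotoxicity.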

[2] = read-out: Actin alpha 1 (ACTA1), ACTA1 (gene 58); assay: BSK_MyoF_ACTA1: BioMAP Diversity Plus: MyoF Assay for Actin alpha 1 (ACTA1) Biomarker Activity (AID 2284244); settings: primary human lung fibroblasts
Method in brief: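 Measured by ELISA: alpha-smooth muscle actin in human primary lung fibroblasts 24 h after dosing, with DMSO as baseline and upward signal change as the fitted direction.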

[3] = read-out: Interleukin 2 (IL2), IL2 (gene 3558); assay: BSK_BT_xIL2: BioMAP Diversity Plus: BT Assay for Interleukin 2 (IL2) Biomarker Activity (AID 2284245); settings: primary human B cells with PBMC
Method in brief: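 Secreted interleukin-2 from human B cell/PBMC co-cultures, measured 24 h post-dosing by Luminex multiplex immunoassay. Upward-direction curve fitting against DMSO baseline.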

[4] = read-out: Basic fibroblast growth factor (bFGF), FGF2 (gene 2247); assay: BSK_MyoF_bFGF: BioMAP Diversity Plus: MyoF Assay for Basic fibroblast growth factor (bFGF) Biomarker Activity (AID 2284246); settings: primary human lung fibroblasts
Method in brief: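 In this multiplexed cell system, lung fibroblasts (human primary) receive test chemical for 24 h before ELISA detection of bFGF; DMSO defines baseline and the analysis direction is positive.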

[5] = read-out: Collagen IV, COL4A1 (gene 1282); assay: BSK_MyoF_CollagenIV: BioMAP Diversity Plus: MyoF Assay for Collagen IV Biomarker Activity (AID 2284247); settings: primary human lung fibroblasts
Method in brief: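 Activity is scored as a signal increase over DMSO in an ELISA for Collagen IV, measured on human lung fibroblasts at 24 h after chemical treatment. Cytotoxicity is checked in parallel cultures by sulforhodamine B total-protein staining.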

[6] = read-out: Plasminogen activator inhibitor-1 (PAI1), SERPINE1 (gene 5054); assay: BSK_MyoF_PAI1: BioMAP Diversity Plus: MyoF Assay for Plasminogen activator inhibitor-1 (PAI1) Biomarker Activity (AID 2284256); settings: primary human lung fibroblasts
Method in brief: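 Primary human lung fibroblasts are dosed and incubated 24 h. PAI-1 is then measured by ELISA, while parallel cultures undergo SRB staining for overt cytotoxicity. Increases over DMSO define activity.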

[7] = read-out: Interleukin-8 (IL8), CXCL8 (gene 3576); assay: BSK_MyoF_IL8: BioMAP Diversity Plus: MyoF Assay for Interleukin-8 (IL8) Biomarker Activity (AID 2284261); settings: primary human lung fibroblasts
Method in brief: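 IL-8 levels were measured by ELISA in human lung fibroblasts harvested 24 h after compound addition. Responses were analysed as gain of signal over the DMSO baseline.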

[8] = read-out: Decorin, DCN (gene 1634); assay: BSK_MyoF_Decorin: BioMAP Diversity Plus: MyoF Assay for Decorin Biomarker Activity (AID 2284265); settings: primary human lung fibroblasts
Method in brief: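 Compound is added to lung fibroblast cultures; cells incubate 24 h; decorin is then measured by ELISA; the response is analysed upward against DMSO controls.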

[9] = BSK_MyoF_SRB: Viability Assessment in the BioMAP Diversity Plus: MyoF Assay (AID 2284267); settings: primary human lung fibroblasts;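 also: total protein by SRB absorbance in parallel cultures as cytotoxicity measure; cells assessed 24 h after compound addition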
Method in brief: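 Cytotoxicity in primary human lung fibroblasts is gauged by SRB total-protein staining 24 h after dosing, with DMSO as the negative control.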

[10] = read-out: TIMP metallopeptidase inhibitor 1 (TIMP1), TIMP1 (gene 7076); assay: BSK_MyoF_TIMP1: BioMAP Diversity Plus: MyoF Assay for TIMP metallopeptidase inhibitor 1 (TIMP1) Biomarker Activity (AID 2284269); settings: primary human lung fibroblasts
Method in brief: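 Fibroblasts from human lung are dosed with chemical, cultured 24 h, and assayed for TIMP-1 by ELISA. Increases over the DMSO baseline are scored, with SRB total-protein staining run in parallel for cytotoxicity.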

[11] = CCTE_Mundy_HCI_hNP1_Casp3_7: CCTE's Caspase-Glo 3/7 Assay in human neuroprogenitor cells for Apoptosis, Mundy Lab (AID 2284240)
Method in brief: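 Luminescent caspase-3/7 readout, 26.5 h post-dose, in human neural progenitor cells from WA09 embryonic stem cells. Cells grew 40–44 h at 37 °C, 5% CO2 before chemical addition. Activity analysed as signal increase over DMSO baseline.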

[12] = CCTE_Mundy_HCI_hNP1_CellTiter: CCTE's Cell Titer-Glo 2 Assay in human neuroprogenitor cells for Viability, Mundy Lab (AID 2284241; active = hit-call score of the fitted dose curve at least 0.9, where 1 is the maximum;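 also: a hit is a drop in ATP luminescence versus DMSO meaning reduced viability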)
Method in brief: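 Viability read as luminescent ATP content (CellTiter-Glo, 30 min room temperature) twenty-four hours after dosing, relative to DMSO. Cells: WA09-derived hNP1 neuroprogenitors on poly-L-ornithine/laminin, plated 40 to 44 hours before chemical.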

[13] = CCTE_Mundy_HCI_Cortical_Synap_Neur_Matur_NeuronCount: CCTE's Synaptogenesis and Neurite Maturation Assay in rat cortical cells for Neuron Count, Mundy Lab (AID 2284242; active = hit-call score of the fitted dose curve at least 0.9, where 1 is the maximum;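 also: neuron number from Hoechst nuclei and MAP2 staining by high-content imaging; hits reduce neuron count versus DMSO baseline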)
Method in brief: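 Imaging-based neuron count in rat cortical cultures after chemical exposure from DIV 7 to DIV 12, with AraC added at DIV 5. Activity is fitted relative to DMSO.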

Measured: AC50

CC(=O)Nc1ccc(C(=O)CCl)cc1
inactive: [8]
active: [1] 29.5 µM | [2] 20 µM | [3] 5.57 µM | [4] 32.5 µM | [5] 16.9 µM | [6] 13.7 µM | [7] 29.6 µM | [9] 29.3 µM | [10] 34.5 µM

Cc1cc(CCC(=O)OCCOCCOCCOC(=O)CCc2cc(C)c(O)c(C(C)(C)C)c2)cc(C(C)(C)C)c1O
not listed: [11] | [12] | [13]
inactive: all other assays above

IC(I)I
not listed: [11] | [12] | [13]
inactive: all other assays above

Oc1c(Cl)cc(Cl)c(Cl)c1Cc1c(O)c(Cl)cc(Cl)c1Cl
inactive: [5] | [8]
active: [1] 0.215 µM | [11] 27 µM | [12] 21.2 µM | [13] 5 µM | [2] 0.469 µM | [3] 19.6 µM | [4] 1.32 µM | [6] 0.83 µM | [7] 13 µM | [9] 5.13 µM | [10] 1.07 µM

COc1cc(Cl)c(OC)cc1N
not listed: [11] | [12] | [13]
inactive: all other assays above

CCN(CC)C(=O)N(CC)CC
not listed: [11] | [12] | [13]
inactive: all other assays above

CN(C)C(=S)SC(=S)N(C)C
active: [2] 36.6 µM | [3] 0.432 µM | [4] 31.9 µM | [6] 3.95 µM
not listed: [11] | [12] | [13]
inactive: all other assays above

C=C(C)C(=O)OCC(CC)(COC(=O)C(=C)C)COC(=O)C(=C)C
inactive: [7]
active: [1] 10.2 µM | [2] 10.5 µM | [3] 19.7 µM | [4] 29.4 µM | [5] 14.6 µM | [6] 13 µM | [8] 10.1 µM | [9] 15.5 µM | [10] 32.3 µM

CC(C)(N=C=O)c1cccc(C(C)(C)N=C=O)c1
not listed: [11] | [12] | [13]
inactive: all other assays above

CC(C=O)Cc1ccc(C(C)(C)C)cc1 (stereo not drawn)
active: [2] 31.6 µM
not listed: [11] | [12] | [13]
inactive: all other assays above

c1ccc(Oc2ccccc2)cc1
not listed: [11] | [12] | [13]
inactive: all other assays above

C[C@@H]1CCN(C(=O)[C@H](CCCN=C(N)N)NS(=O)(=O)c2cccc3c2NC[C@H](C)C3)[C@@H](C(=O)O)C1
not listed: [11] | [12] | [13]
inactive: all other assays above

C1=CC2C3C=CC(C3)C2C1 (stereo not drawn)
not listed: [11] | [12] | [13]
inactive: all other assays above

CC=Cc1ccc(OCC)c(O)c1
not listed: [11] | [12] | [13]
inactive: all other assays above

c1ccc(CCc2ccccc2)cc1
active: [1] 31.9 µM | [2] 13.7 µM | [4] 30.4 µM | [5] 31.5 µM | [6] 35.2 µM | [8] 26.8 µM | [9] 37.2 µM | [10] 30.2 µM
inactive: [3] | [7]

C=C(C)[C@H]1CC=C(C)C(=O)C1
not listed: [11] | [12] | [13]
inactive: all other assays above

CC(C)(C)CC(C)(C)c1ccc(OCCOCC[N+](C)(C)Cc2ccccc2)cc1
active: [1] 5 µM | [2] 8.1 µM | [3] 6.28 µM | [4] 8.49 µM | [5] 8.51 µM | [6] 5 µM | [7] 5 µM | [9] 7.98 µM | [10] 5 µM
inactive: [8]

c1ccc2cc(Nc3ccc(Nc4ccc5ccccc5c4)cc3)ccc2c1
not listed: [11] | [12] | [13]
inactive: all other assays above

O=C1OC2(c3ccccc31)c1ccc(O)c(Br)c1Oc1c2ccc(O)c1Br
active: [5] 4.52 µM | [6] 9.25 µM
not listed: [11] | [12] | [13]
inactive: all other assays above

Clc1cc(Cl)c(-c2c(Cl)c(Cl)cc(Cl)c2Cl)cc1Cl
inactive: [4] | [5] | [8] | [10]
active: [1] 2.99 µM | [2] 4.98 µM | [3] 4.55 µM | [6] 4.46 µM | [7] 7.14 µM | [9] 11.6 µM

CCCCN(CCCC)C(=O)N(CCCC)CCCC
inactive: [7] | [8]
active: [1] 9.53 µM | [2] 6.35 µM | [3] 32.5 µM | [4] 10.1 µM | [5] 8.89 µM | [6] 10.7 µM | [9] 11 µM | [10] 9.42 µM

C=C(C)C(=O)OCCOCCOCCOC(=O)C(=C)C
not listed: [11] | [12] | [13]
inactive: all other assays above
